Source: PubChem BioAssay (National Center for Advancing Translational Sciences (NCATS))
The list is not random: actives were taken first. Their share in the collection is about 7.5%.
SMN2 splice up: qHTS Assay for Enhancers of SMN2 Splice Variant Expression; 210,000 tested, 2.8% active; Potency, µM (doses to about 46.1 µM), most hits filed as activators; HEK293 SMN2-luciferase splicing reporter, luminescence, 30-36 h; note: nearly all actives have a fitted effect of over 55% in size
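qHTS luciferase splicing reporter: luminescence rises when SMN2 exon 7 is included in transfected HEK293 cells. Compound exposure lasted 30-36 h at 37C, with 4.5 mM final sodium butyrate as control, followed by a ONE-Glo read.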
NPC1 promoter act: qHTS Assay for NPC1 Promoter Activators; Potency, µM (titrated, usually from 9.22 µM), hits mostly activators; AID 485313, 2010; Huh7 NPC1 promoter luciferase reporter, 24 h; 320,000 tested, 2.4% active; note: nearly all actives have a fitted effect of over 60% in size
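Huh7 reporter cells (NPC1 promoter driving luciferase) are dosed with compound for 24 h at 37 °C, 5% CO2; luciferase detection reagent is then added and luminescence measured after 10 min at ambient temperature.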
FLuc modulator: qHTS profiling assay for firefly luciferase inhibitor/activator using purifed enzyme and Km concentrations of substrates (counterscreen for miR-21 project); Luciferin 4-monooxygenase (Photinus pyralis), P08659; purified FLuc, Km substrates, luminescence inhibition; Potency, µM (series often up to 57.5 µM), actives largely listed as inhibitors; 360,000 tested, 6.9% active; AID 588342, 2011; note: nearly all actives have a fitted effect of over 55% in size
Target sequence (P08659 whole entry, looked up): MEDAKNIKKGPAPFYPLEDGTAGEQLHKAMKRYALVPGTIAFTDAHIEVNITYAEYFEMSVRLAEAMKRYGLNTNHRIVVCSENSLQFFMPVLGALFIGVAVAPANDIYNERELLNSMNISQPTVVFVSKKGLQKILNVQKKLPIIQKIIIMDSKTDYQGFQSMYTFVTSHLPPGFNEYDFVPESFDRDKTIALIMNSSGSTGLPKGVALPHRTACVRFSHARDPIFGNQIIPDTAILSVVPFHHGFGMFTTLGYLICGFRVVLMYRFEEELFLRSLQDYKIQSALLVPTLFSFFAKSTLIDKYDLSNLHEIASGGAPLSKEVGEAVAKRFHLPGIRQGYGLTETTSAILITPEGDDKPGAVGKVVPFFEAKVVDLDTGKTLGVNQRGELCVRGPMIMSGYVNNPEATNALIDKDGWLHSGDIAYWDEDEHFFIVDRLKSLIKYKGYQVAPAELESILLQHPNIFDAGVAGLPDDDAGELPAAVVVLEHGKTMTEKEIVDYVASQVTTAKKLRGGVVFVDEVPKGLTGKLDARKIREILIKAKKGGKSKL
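Purified P. pyralis luciferase, 10 nM final, with Km-level 10 uM D-luciferin and 10 uM ATP in 50 mM Tris acetate pH 7.5, 10 mM Mg acetate, 0.01% Tween-20, 0.05% BSA; 6-point qHTS titration about 60 µM downward; luminescence read.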
KinaseGlo FLuc: Counterscreen for Luciferase (Kinase-Glo TM) Inhibition | Luciferin 4-monooxygenase (Photuris pensylvanica), Q27757 | Potency, µM (highest dose often 38.3 µM), usual class: inhibitors | Kinase-Glo luciferase, ATP luminescence, 8 min | 200,000 tested, 0.28% active; note: nearly all actives have a fitted effect of over 60% in size
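Compounds were added to a substrate mix at pH 7.2 (50 mM imidazole, 10 uM ATP, within the enzyme's linear range), followed by Kinase-Glo detection reagent; luminescence was measured after 8 minutes at ambient temperature.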
ELG1 genotoxic: qHTS screen for small molecules that induce genotoxicity in human embryonic kidney (HEK293T) cells expressing luciferase-tagged ELG1; HEK293T ELG1-luciferase reporter, luminescence, 16 h; Potency, µM (titrated, usually from 46 µM), most hits filed as activators; 330,000 tested, 1.3% active; AID 504466, 2011; note: nearly all actives have a fitted effect of over 60% in size
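Quantitative HTS format in 1536-well plates. HEK293T ELG1-luciferase reporter cells receive test compound and are incubated 16 hr at 37 °C, 5% CO2; ONE-Glo added, 30 min room temperature, then luminescence read.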
Rab9 promoter act: qHTS Assay for Rab9 Promoter Activators. Huh7 Rab9 promoter-luciferase reporter, luminescence, 24 h. Potency, µM (series often up to 9.22 µM), actives largely listed as activators. 320,000 tested, 2.8% active; note: nearly all actives have a fitted effect of over 60% in size
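Stable Rab9-luc Huh7, 1500 cells/well, 2 h settle; cmpd in DMSO, 24 h, 37 °C/5% CO2; luciferase reagent 10 min RT; luminescence.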
Hits are given with their value; - = inactive; ? = inconclusive; . = no result given; ! = not active in a repeat; [ ] = remark or other dose. Calls come from the whole dose curve; as a rule, active = well fitted curve in the direction sought with a large enough effect; inconclusive = small, poorly fitted or top-dose-only effect, or another doubt; inactive = no such curve, though single readings can be large; an effect the other way counts as inactive or inconclusive.

SMILES | SMN2 splice up | NPC1 promoter act | FLuc modulator | KinaseGlo FLuc | ELG1 genotoxic | Rab9 promoter act
O=C(CCN1C(=O)c2ccccc2C1=O)NCCC1=CCCCC1 | - | ? | 21.3µM | - | - | 2.51µM
CCOc1ccccc1N(C)C(=O)Cn1cnc2onc(-c3ccc(F)cc3)c2c1=O | . | . | - | . | . | .
COc1cccc(NC(=O)c2cc3ccccc3oc2=O)c1 | . | 1.4µM | 0.24µM | . | 0.92µM | 2.5µM
CC(C)Sc1ncnc2c1oc1ccccc12 | - | - | 24µM | - | - | -
CCc1ccc2c(Cl)c(C(=O)N/N=C/c3c[nH]c4ccccc34)sc2c1 | - | - | 19µM | - | - | -
CC(C)(C)c1ccccc1NC(=O)CN1C(=O)NC(Cc2ccccc2)C1=O (stereo unspecified) | . | - | - | . | - | -
COc1ccc(NC(=O)CN(C)C(=O)c2ccc(NS(=O)(=O)c3ccc4[nH]c(=O)[nH]c4c3)cc2)cc1 | . | - | - | . | - | -
O=C(N/N=C/c1ccncc1)c1cccc(N/N=C/c2ccncc2)c1 | ? | 3.5µM | 11µM | - | - | ?
Cc1ccc(-c2cc(NC(=O)COc3ccc(Cl)c(C)c3)on2)cc1 | - | . | - | . | . | .
CCC(CC)C(=O)Nc1ccc(Nc2ccccc2)cc1 | - | - | ? | - | - | -
O=C(CN1C(=O)COc2ccc(S(=O)(=O)Nc3ccccc3)cc21)Nc1cccc(Cl)c1 | . | . | - | . | . | .
CCC(=O)Nc1ccc(-c2csc(C)n2)cc1 | ? | ? | 23.9µM | - | ? | ?
CCOc1ccc(-c2cccc(NC(=O)COc3ccc(Cl)cc3)c2)nn1 | . | - | 13.5µM | . | - | -
CCCc1cc(=O)[nH]c(Nc2ccc(O)cc2C)n1 | - | . | - | . | . | .
C=CCc1c(C)nc(-c2ccccc2)nc1N/N=C(\C)c1ccc(N)cc1 | - | - | 12µM | - | - | -
Cc1cc(C(=O)CN2CC(C)OC(C)C2)c(C)n1-c1ccccc1 (stereo unspecified) | ? | ? | ? | - | 21µM | ?
COc1cccc(CNc2ccc(F)c(Cl)c2)c1OC | - | - | - | - | - | -
CN(C)/C=N/c1nc2ccc3c(c2s1)CCCC3 | 14µM | 2.5µM | 6µM | - | ? | 3.5µM
CC(NC(=O)c1csc2ccccc12)C1CCCO1 (stereo unspecified) | - | - | - | - | ? | -
Cc1cc(C)nc(NNC(=O)c2ccccc2O)n1 | - | - | - | - | - | -
C/C(=N\NC(=O)c1ccccc1O)c1cccc(NC(=O)c2ccccc2)c1 | . | - | 11µM | . | - | -
Cc1nc(N=C(N)N)nc2ccccc12 | - | - | - | - | - | -
COC(=O)CSc1nc(-c2cccs2)ccc1C#N | 14.1µM | 1.78µM | ? | - | 8.2µM | 2.24µM
Cc1ccc(C(=O)NNC(=S)Nc2cccc3ccccc23)s1 | . | - | 10.7µM | . | - | -
O=C(Nc1cccc(F)c1)c1ccc2ncsc2c1 | . | 2.2µM | 13µM | . | - | 3.5µM
SMILES | SMN2 splice up | NPC1 promoter act | FLuc modulator | KinaseGlo FLuc | ELG1 genotoxic | Rab9 promoter act
N/C(=N\OC(=O)COc1ccc2ccccc2c1Br)c1cccnc1 | - | - | 19µM | - | - | -
CC(C)CN(c1ccccc1)S(=O)(=O)c1nnc(NC(=O)c2ccco2)s1 | . | - | 0.849µM! | . | - | -
Cc1[nH]c2ccc(C(=O)O)cc2c1C | - | - | - | - | - | -
CC(=O)Cn1nnc2sc3c(c2c1=O)CCC(C(C)(C)C)C3 (stereo unspecified) | - | 3.5µM | 21µM | - | - | 2.8µM
O=C(Nc1cccc(-c2nc3ccccc3[nH]2)c1)c1ccccc1F | - | . | 11µM | . | . | .
COc1cc(OC)cc(C(=O)N[C@H](C(=O)OCC(=O)N2CCc3ccccc32)C(C)C)c1 | - | - | 15µM | - | - | -
COc1ccccc1NC(=O)c1ccccc1NC(=O)c1cc(Cl)ccc1NC(=O)c1ccco1 | - | - | - | - | - | -
CCOC(=O)N/N=C\c1ccc(OC(=O)c2ccc3c(c2)OCO3)cc1 | - | - | 15µM | - | - | -
CCN(CC)S(=O)(=O)c1ccc(NC(=O)[C@H](CSCc2ccccc2)N2Cc3ccccc3C2=O)cc1 | 4.5µM | . | - | . | . | .
CCCCCOC(=O)c1ccc(NC(=O)c2cccc(NC(=O)c3ccccc3C(=O)O)c2)cc1 | . | - | 19µM | . | - | -
Cn1c(CC(=O)Nc2ccccc2Cl)nnc1SCC(=O)Nc1nncs1 | . | - | - | . | - | -
Cc1c(C(=O)N2CCCCC2)oc2ccc(Br)cc12 | . | ? | 21µM | . | ? | ?
O=C(CC(=O)Nc1ccccc1F)Nc1ccccc1F | . | - | - | . | - | -
O=C1/C(=C\c2ccc3ccccc3c2)CCCc2ccccc21 | - | - | 2.13µM | - | 9.2µM | -
CCOC(=O)c1c(C)oc2c1c(C(c1cccnc1)N1CCN(C)CC1)c(O)c1ccccc12 (stereo unspecified) | . | - | -[2.3 µM] | - | ? | -
Cc1ccc(NC(=O)c2cc(S(=O)(=O)N3CCC4(CC3)OCCO4)ccc2F)cc1Cl | . | . | - | . | . | .
Nc1nc(-c2cc3c(cc2Cl)OCCO3)cs1 | . | - | ? | . | - | -
Cc1nn(-c2ccccc2)c2c1C(c1ccccc1)C(C#N)=C(N)O2 (stereo unspecified) | - | - | - | - | - | -
O=C(Nc1nccs1)c1sc2cc(Cl)ccc2c1Cl | ? | 3.55µM | 2.69µM | - | - | 3.98µM
CCCCN1C=CC(=C2N=c3cccc([N+](=O)[O-])c3=N2)C=C1 | 11µM | ? | 21µM | ? | ? | ?
COc1ccc(CCC(=O)Nc2cccc(S(=O)(=O)N(C)C)c2)cc1OC | - | - | - | - | - | -
CC(C)/C=N/NC(=O)c1cccc(N2CCCC2=O)c1 | - | - | - | - | - | -
NS(=O)(=O)c1ccc(CCNC(=O)c2ccc3ccccc3n2)cc1 | - | - | ? | - | ? | -
CC(=O)Oc1ccc2occ(-c3ccccc3)c2c1 | . | ? | 19µM | . | - | -
COc1ccc(N2CCN(C(=O)c3cc4c(=O)n(Cc5cccnc5)ccc4nc3C)CC2)cc1 | . | . | - | . | . | .
SMILES | SMN2 splice up | NPC1 promoter act | FLuc modulator | KinaseGlo FLuc | ELG1 genotoxic | Rab9 promoter act
Cc1cc(=O)oc2cc(NC(=S)NNC(=O)c3c(Cl)cnn3C)ccc12 | . | 0.45µM | 1.5µM | . | ? | 0.89µM
COc1ccc(/C=C/C(=O)N2CCC(c3ccccc3)C2)cc1 (stereo unspecified) | - | - | 19µM | - | - | -
CCOC(=O)c1c(NC2=NS(=O)(=O)c3ccccc32)sc2c1CCC(C)C2 (stereo unspecified) | - | - | - | - | - | -
CCc1ccc(CN(C)C(=O)c2cc(COc3ccc(OC)cc3Cl)on2)nc1 | . | 3.16µM | 15.1µM | . | ? | ?
Nc1c(-c2ccc(Cl)cc2)cnn1-c1cccc(C(F)(F)F)c1 | - | ? | ? | - | - | ?
C/C=C/C(=O)C[C@H]1CC[C@@H](C)[C@@H](CCO)O1 | - | . | . | - | . | .
